Records with an inconclusive call do not appear. Calls of active or inactive are those of the source. Calls follow the shape of the dose curve; as a rule, active = well fitted curve in the direction sought with a large enough effect in the repeat runs; inconclusive = weak or mixed curves; inactive = no such curve, though single readings can be large; an effect the other way counts as inactive or inconclusive.
Tests used:
[1] = A CellTox Green Cytotoxicity Assay to monitor cytotoxicity in HEK293 cells - 40 hour (AID 1224871); also: nearly all actives have a fitted effect of over 45% in size; also: potency is read from the fitted curve at half-maximal effect
How it was run: (§1)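 Homogeneous no-lysis format: HEK293 cell suspension mixed with CellTox Green reagent, seeded, incubated 5 h at 37 C/5% CO2, then dosed by pintool with compound in DMSO.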

[2] = qHTS RealTime-Glo MT Cell Viability Assay in HEK293 cells - 16 hour (AID 1224872); also: nearly all actives have a fitted effect of over 50% in size; also: potency is read from the fitted curve at half-maximal effect; as to activity change, negative = cytotoxicity: top concentration of the series differs between compounds
How it was run: (§2)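 Luminescence generated by NanoLuc from substrate produced by living HEK293 cells served as the viability signal. Each value reflects the reading at its stated time point during continuous 40 h compound exposure at 37 C.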

[3] = qHTS RealTime-Glo MT Cell Viability Assay in HepG2 cells - 8 hour (AID 1224873); also: nearly all actives have a fitted effect of over 55% in size; also: potency is read from the fitted curve at half-maximal effect
How it was run: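 HepG2 cells (600/well) mixed with RealTime-Glo MT reagent, settled 5 h at 37 C/5% CO2 before compound addition. Nonlytic NanoLuc luminescence from viable-cell prosubstrate reduction read repeatedly during 40 h treatment at 37 C.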

[4] = qHTS RealTime-Glo MT Cell Viability Assay in HEK293 cells - 40 hour (AID 1224874); conditions: RealTime-Glo luminescence; max response: stronger effect = lower value; also: nearly all actives have a fitted effect of over 50% in size; also: potency is read from the fitted curve at half-maximal effect
How it was run: (§3)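 Measured as luminescence from the same continuously cultured HEK293 wells at successive time points (0, 8, 16, 24, 32, 40 h) after compound addition. Reagent present from seeding; dosing at 5 h; incubation 37 C.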

[5] = A CellTox Green Cytotoxicity Assay to monitor cytotoxicity in HEK293 cells - 24 hour (AID 1224875); also: nearly all actives have a fitted effect of over 45% in size; also: potency is read from the fitted curve at half-maximal effect; as to activity change: series mostly up to about 77 µM
How it was run: as §1

[6] = A CellTox Green Cytotoxicity Assay to monitor cytotoxicity in HepG2 cells - 16 hour (AID 1224876); also: nearly all actives have a fitted effect of over 45% in size; also: potency is read from the fitted curve at half-maximal effect
How it was run: (§4)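 Fluorescent DNA-binding dye, 600 HepG2 cells/well, 5 h preincubation then compound in DMSO; same plates read at 0–40 h, 37 C.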

[7] = A CellTox Green Cytotoxicity Assay to monitor cytotoxicity in HepG2 cells - 24 hour (AID 1224878); also: nearly all actives have a fitted effect of over 45% in size; also: potency is read from the fitted curve at half-maximal effect
How it was run: as §4

[8] = A CellTox Green Cytotoxicity Assay to monitor cytotoxicity in HepG2 cells - 40 hour (AID 1224879); also: nearly all actives have a fitted effect of over 40% in size; also: potency is read from the fitted curve at half-maximal effect
How it was run: as §4

[9] = qHTS RealTime-Glo MT Cell Viability Assay in HEK293 cells - 0 hour (AID 1224880)
How it was run: as §3

[10] = A CellTox Green Cytotoxicity Assay to monitor cytotoxicity in HEK293 cells - 32 hour (AID 1224881); also: nearly all actives have a fitted effect of over 40% in size; also: potency is read from the fitted curve at half-maximal effect
How it was run: as §1

[11] = A CellTox Green Cytotoxicity Assay to monitor cytotoxicity in HepG2 cells - 0 hour (AID 1224882); also: nearly all actives have a fitted effect of over 35% in size
How it was run: as §4

[12] = A CellTox Green Cytotoxicity Assay to monitor cytotoxicity in HepG2 cells - 32 hour (AID 1224883); also: nearly all actives have a fitted effect of over 50% in size; also: potency is read from the fitted curve at half-maximal effect
How it was run: as §4

[13] = A CellTox Green Cytotoxicity Assay to monitor cytotoxicity in HEK293 cells - 8 hour (AID 1224884); also: nearly all actives have a fitted effect of over 35% in size; also: potency is read from the fitted curve at half-maximal effect
How it was run: as §1

[14] = qHTS RealTime-Glo MT Cell Viability Assay in HepG2 cells - 16 hour (AID 1224885); also: nearly all actives have a fitted effect of over 50% in size; also: potency is read from the fitted curve at half-maximal effect
How it was run: (§5)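 Tox21 10K library screened in qHTS format on HepG2 cells carrying RealTime-Glo reagents. Compounds were added after a 5 h preincubation, and the luminescent signal from continuous culture was measured repeatedly during 40 h treatment.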

[15] = qHTS RealTime-Glo MT Cell Viability Assay in HEK293 cells - 8 hour (AID 1224887); also: nearly all actives have a fitted effect of over 50% in size; also: potency is read from the fitted curve at half-maximal effect; as to activity change, negative = cytotoxicity: top concentration of the series differs between compounds
How it was run: as §3

[16] = A CellTox Green Cytotoxicity Assay to monitor cytotoxicity in HEK293 cells - 16 hour (AID 1224888); also: nearly all actives have a fitted effect of over 35% in size; also: potency is read from the fitted curve at half-maximal effect
How it was run: as §1

[17] = qHTS RealTime-Glo MT Cell Viability Assay in HepG2 cells - 0 hour (AID 1224889); also: nearly all actives have a fitted effect of over 50% in size
How it was run: as §5

[18] = A CellTox Green Cytotoxicity Assay to monitor cytotoxicity in HepG2 cells - 8 hour (AID 1224890); also: nearly all actives have a fitted effect of over 45% in size; also: potency is read from the fitted curve at half-maximal effect
How it was run: as §4

[19] = qHTS RealTime-Glo MT Cell Viability Assay in HepG2 cells - 32 hour (AID 1224877); also: nearly all actives have a fitted effect of over 55% in size; also: potency is read from the fitted curve at half-maximal effect
How it was run: as §5

[20] = qHTS RealTime-Glo MT Cell Viability Assay in HEK293 cells - 24 hour (AID 1224886); also: nearly all actives have a fitted effect of over 50% in size; also: potency is read from the fitted curve at half-maximal effect; as to activity change, negative = cytotoxicity: top concentration of the series differs between compounds
How it was run: as §2
% is scaled to controls: 0 for no effect and ±100 for the full control effect.

CNN
inactive: Potency [1] | Potency [2] | Potency [3] | max response [4] 9.14% | Potency [5] | Potency [6] | Potency [7] | Potency [8] | Potency [9] | Potency [10] | Potency [11] | Potency [12] | Potency [13] | Potency [14] | Potency [15] | Potency [16] | Potency [17] | Potency [18]

CN1[C@@H]2CC[C@H]1CC(O)C2 (some centres not stated)
inactive: Potency [1] | Potency [2] | Potency [3] | max response [4] 15.4% | Potency [5] | Potency [6] | Potency [19] | Potency [7] | Potency [9] | Potency [10] | Potency [11] | Potency [12] | Potency [13] | Potency [14] | Potency [20] | Potency [15] | Potency [16] | Potency [17] | Potency [18]

CCC[CH2][Sn]([CH2]CCC)([CH2]CCC)[O][Sn]([CH2]CCC)([CH2]CCC)[CH2]CCC
active: Potency [1] 302 nM | Potency [2] 214 nM | Potency [3] 956 nM | Potency [4] 151 nM | Potency [5] 427 nM | Potency [6] 603 nM | Potency [19] 537 nM | Potency [7] 537 nM | Potency [8] 537 nM | Potency [10] 339 nM | Potency [12] 537 nM | Potency [13] 2140 nM | Potency [14] 676 nM | Potency [20] 191 nM | Potency [15] 269 nM | Potency [16] 1700 nM | Potency [18] 676 nM
inactive: cytotoxicity [11] 5.3% [at 6.97 µM] | activity change, negative = cytotoxicity [17] 23.4% [at 6.97 µM]

CCCCC/C=C\C/C=C\C/C=C\C/C=C\CCCC(=O)NCC(=O)O
inactive: Potency [1] | Potency [2] | Potency [3] | max response [4] -10.5% | Potency [5] | Potency [6] | Potency [19] | Potency [7] | Potency [8] | Potency [10] | Potency [11] | Potency [12] | Potency [13] | Potency [14] | Potency [20] | Potency [15] | Potency [16] | Potency [17] | Potency [18]

COC(=O)c1ccccc1S(=O)(=O)NC(=O)Nc1nc(C)nc(OC)n1
inactive: Potency [1] | Potency [2] | Potency [3] | max response [4] 0.753% | Potency [5] | Potency [6] | Potency [19] | Potency [7] | Potency [8] | Potency [10] | Potency [11] | Potency [12] | Potency [13] | Potency [14] | Potency [15] | Potency [16] | Potency [17] | Potency [18]

O=C(NC(=O)c1c(F)cccc1F)Nc1ccc(Oc2ccc(C(F)(F)F)cc2Cl)cc1F
inactive: Potency [1] | Potency [3] | Potency [5] | Potency [6] | Potency [19] | Potency [7] | Potency [8] | Potency [9] | Potency [10] | Potency [11] | Potency [12] | Potency [14] | Potency [16] | Potency [17] | Potency [18]
active: Potency [2] 24500 nM | Potency [4] 43600 nM

CN1CCc2cc3c(cc2C1O)OCO3 (configuration not stated)
inactive: Potency [1] | Potency [2] | Potency [3] | max response [4] 1.96% | Potency [5] | Potency [6] | Potency [7] | Potency [8] | Potency [9] | Potency [10] | Potency [11] | Potency [12] | Potency [13] | Potency [14] | Potency [15] | Potency [16] | Potency [17] | Potency [18]

O=[N+]([O-])c1ccc(Cl)c(Cl)c1Cl
active: Potency [1] 34200 nM | Potency [5] 24200 nM
inactive: Potency [2] | Potency [3] | max response [4] -8.94% | Potency [6] | Potency [19] | Potency [7] | Potency [8] | Potency [11] | Potency [12] | Potency [13] | Potency [14] | Potency [15] | Potency [17] | Potency [18]

S=C=Nc1ccccc1
inactive: Potency [1] | Potency [2] | Potency [3] | max response [4] -7.14% | Potency [5] | Potency [6] | Potency [19] | Potency [7] | Potency [8] | Potency [10] | Potency [11] | Potency [12] | Potency [13] | Potency [14] | Potency [20] | Potency [15] | Potency [16] | Potency [17] | Potency [18]

CN=C=O
inactive: Potency [1] | Potency [2] | Potency [3] | max response [4] 8.4% | Potency [5] | Potency [6] | Potency [19] | Potency [7] | Potency [8] | Potency [10] | Potency [11] | Potency [12] | Potency [14] | Potency [20] | Potency [15] | Potency [16] | Potency [17] | Potency [18]

CC(Cl)CCl (configuration not stated)
inactive: Potency [1] | Potency [2] | Potency [3] | max response [4] -4.79% | Potency [5] | Potency [6] | Potency [7] | Potency [8] | Potency [9] | Potency [10] | Potency [11] | Potency [12] | Potency [13] | Potency [14] | Potency [20] | Potency [15] | Potency [16] | Potency [17] | Potency [18]

Oc1ccc(Cl)c(Cl)c1
inactive: Potency [1] | Potency [2] | Potency [3] | max response [4] -18.2% | Potency [5] | Potency [6] | Potency [19] | Potency [7] | Potency [8] | Potency [10] | Potency [11] | Potency [12] | Potency [13] | Potency [14] | Potency [20] | Potency [15] | Potency [16] | Potency [17] | Potency [18]

N#Cc1c2ccccc2cc2ccccc12
inactive: Potency [1] | Potency [2] | Potency [3] | max response [4] -9.07% | Potency [5] | Potency [6] | Potency [19] | Potency [7] | Potency [9] | Potency [10] | Potency [11] | Potency [12] | Potency [13] | Potency [14] | Potency [15] | Potency [16] | Potency [17] | Potency [18]
